# Test results reported in ChEMBL document CHEMBL3988442, “University of Dundee, Small-Polar-MMV Screening Library” (2021).
# About 440 (0.52%) of roughly 85,000 compounds showed an effect of 50% or more. The sample as a whole holds a higher share of strong results than the screen did.
# Assay: In vitro enzyme assay to detect hydrolysis of chlorophenol red-beta-D-[…] directly proportional to the number of Toxoplasma stably expressing beta-galactosidase
# Type: functional, organism-based, Toxoplasma gondii
# Set-up: scale not given: in the data most compounds retested in dose-response had high values
Structure (SMILES),Percent Effect (50 µM),Percent Effect (10 µM)
COCC(N)c1ccccc1 (stereo unspecified),3.787%,
OC1(c2ccccc2)CCCNCC1 (stereo unspecified),3.493%,
CC(NS(C)(=O)=O)C(=O)NCCCc1ccncc1 (stereo unspecified),0.4518%,
O[C@@H]1CN(c2nc3ccccc3s2)CC[C@H]1c1ccc2c(c1)OCO2,,53.23%
CCC(C)Oc1ccc(CNCCNC(C)=O)cc1Cl (stereo unspecified),,19.61%
CC(O)CNC(=O)NCc1cccnc1OC1CCCC1 (stereo unspecified),,-1.891%
Cc1nnc2n1N=C(c1ccccc1)CS2,84.29%,
O=C(NCC1CCOC1)c1ccoc1C(F)(F)F (stereo unspecified),-4.875%,
CCn1c(NCc2ccc(OC)cc2)nc2c(C)nn(C)c2c1=O,,69.56%
CN(C)[C@@H]1CN(C(=O)c2cccn2C)C[C@H]1CO,-4.756%,
COc1ncccc1CNC(=O)NC1CCS(=O)(=O)C1 (stereo unspecified),-1.32%,
CCNC(=O)CN1CCN(Cc2cccnc2N)CC1,3.908%,
CCCc1nc(NCCCOC)c2c(n1)c(C)nn2CC,,90.71%
CCn1ncnc1CN1CCCC2(C1)CN(C)C(=O)O2 (stereo unspecified),-8.186%,
CCNCc1ccc(OCc2ccc3c(c2)OCCO3)cc1.Cl,,57.45%
Cc1c(C(=O)N2CCC(C(O)c3ccc(Cl)cc3)CC2)cnn1C (stereo unspecified),,-2.382%
COc1c(N)c(C)nn1C,95.49%,
CC(C)(C(=O)N1CCC(N)CC1)c1cccc(F)c1,80.98%,
COCCNc1nc(-c2ccc(S(N)(=O)=O)cc2)cs1,33.23%,
OCc1cnc2c(F)cccc2c1,-7.989%,
c1csc(-c2noc(C3CCCOC3)n2)c1 (stereo unspecified),,-3.059%
CCSCCC(C)N(C)C(=O)c1ccn(C)c(=O)c1 (stereo unspecified),-4.294%,
CCOc1cccc(NC(=O)NCCN(C)C)n1,-13.49%,
Nc1n[nH]c(SCc2ccc3c(c2)OCCO3)n1,48.58%,
CC(C)(O)CCN1CCC(NC(=O)C2CCC2)CC1,0.697%,

Structure (SMILES),Percent Effect (50 µM),Percent Effect (10 µM)
CCCc1ccc(CN2CCC(NC(C)=O)C2)o1 (stereo unspecified),2.217%,
CCS(=O)(=O)CCNC(C)(CO)C1CCCCC1 (stereo unspecified),-6.595%,
Clc1ccccc1C1(c2ccnc(C3CCCC3)n2)CCNCC1,,92.51%
CN1CCCN(C(=O)c2ccc(N(C)C)cc2F)CC1,-3.403%,
Cc1ccc(CN2Cc3nnn(C)c3C(COCc3ccccc3)C2)s1.O=C(O)C(F)(F)F (stereo unspecified),,57.56%
CC(=O)NC1CCNC1 (stereo unspecified),26.97%,
CC(=O)Nc1ccc(CN2CCCOC(C)C2)cc1 (stereo unspecified),52.96%,
CCOC(=O)C1(C(C)C)CCN(C(=O)c2cn[nH]c2)C1 (stereo unspecified),-4.733%,
NC(=O)Cn1cc(NC(=O)N2CCCC(O)C2)cn1 (stereo unspecified),,-5.248%
COCC(NC(=O)CNc1ccccc1)C(C)C (stereo unspecified),18.12%,
COc1ccnc(N2CCC(F)(CO)C2)n1 (stereo unspecified),3.064%,
O=C(O)C(F)(F)F.O=C(O)C(F)(F)F.c1ccc(CCN2CCn3cc(Cn4cccn4)nc3C2)cc1,,-2.685%
CN(CCC#N)C(CCO)c1ccccc1 (stereo unspecified),25.8%,
CCOc1ccc2ccccc2c1CNCC1CCS(=O)(=O)C1.Cl (stereo unspecified),,-7.781%
CC(C)C(N)C1(CO)CCC1 (stereo unspecified),-14.82%,
CCn1nc(C)c2nc(C)nc(NCCCn3cccn3)c21,,20.67%
Cc1cc(S(=O)(=O)N[C@@H]2CCOC[C@H]2O)n(C)n1,15.92%,
CCS(=O)(=O)N1CCC(NC(=O)c2ccc(Cl)o2)CC1,-2.927%,
NCc1ccc(CN2CCCCC2)cc1,0.9541%,
CCc1nc2ccccc2c(=O)n1CC1(O)CCN(C(=O)C2CC2)CC1.Cl,,0.3648%
CCn1c(NCc2ccccn2)nc2c(C)nn(C)c2c1=O,,61.62%
CNc1nnc(SCc2ncc(C)o2)s1,-1.305%,
NCCC(=O)Nc1ccccc1,99.48%,
O=C1COc2ccc(NC(=O)c3ccccc3)cc2N1,3.882%,
CCN(CC)c1nc(C)cc(C(=O)Nc2cnn(CC)c2)n1,,-30.04%

Structure (SMILES),Percent Effect (50 µM),Percent Effect (10 µM)
CNC(=O)C1CCCN(C(=O)Cc2ccc(F)cc2)C1 (stereo unspecified),-18.03%,
CC(C(N)=O)N(C)CCCOc1ccccc1 (stereo unspecified),9.989%,
CCc1ccc(CN2CCCn3c(nc(Cn4ccnc4)cc3=O)C2)o1.O=C(O)C(F)(F)F.O=C(O)C(F)(F)F,,1.534%
COC(=O)Cc1cccc(NC(=O)CC2CC2)n1,2.915%,
CCOC(=O)NC1CCC(NC(=O)C2CCC2)CC1 (stereo unspecified),0.5853%,
CC(=O)Cc1ccn(C(C)C)n1,-14.04%,
O=C(c1cc(C2CC2)n[nH]1)N1CCCC(O)(CO)CC1 (stereo unspecified),4.237%,
CCc1nnc(Nc2cc(C)nc(C3CCN(c4cnccn4)C3)n2)s1 (stereo unspecified),,9.302%
Cc1cc(CCC(=O)NCCC(N)=O)ccc1Br,-2.096%,
Nc1c[nH]nc1C(=O)NCc1cccc(Cl)c1,95.75%,
CCC(C)NC(=O)NC1CCN(c2ccccn2)CC1 (stereo unspecified),-18.28%,
CC(C)C(CN)N1CCN(C)CC1 (stereo unspecified),18.88%,
Oc1cc(C2CCCN(Cc3cccs3)C2)nc(-c2ccccn2)n1 (stereo unspecified),,33.79%
CC1COc2ccccc2N1CC(N)=O (stereo unspecified),-5.521%,
O=C(N1CCOCC1)[C@@]12CCO[C@@H]1CCN(C1CCCCC1)C2.O=C(O)C(F)(F)F,,-8.917%
CC(C)(C(=O)N1CCOCC1)c1ccccc1,-4.463%,
O=C([C@@H]1CCO[C@@H]2CCN(CC3CC3)C[C@H]21)N1CCCC1,,-7.409%
CNC(C)CCNC(=O)c1cc(C)nn1C (stereo unspecified),-4.64%,
Cc1ccc(CN(CC(=O)N2CCNC2=O)C(C)C)s1,-25.32%,
O=C(c1ccc(-c2ccc(O)nc2)s1)N1CCCCCC1,,59.06%
CCn1nc(C)c2nc(C(C)C)nc(NCCCO)c21,,1.913%
COC(=O)C(C)SCc1noc(C2CC2)n1 (stereo unspecified),1.688%,
NC(=O)c1cccc(CN2CCc3c(ncn3C3CC3)C2)c1,,83.44%
COc1ccc(CS(=O)(=O)CC(=O)NCC2CC2)cc1F,,4.977%
Cc1[nH]c2ccccc2c1-c1ccnc(NCCN2CCOCC2)n1,,-5.812%

Structure (SMILES),Percent Effect (50 µM),Percent Effect (10 µM)
O=C(NCCCN1CCOCC1)c1ccc(-n2ccc3ccccc32)s1,,19.43%
CC(C)Nc1oc(-c2ccc(S(=O)(=O)N(C)C)o2)nc1C#N,,-12.9%
CC(C)(C)NCC(=O)Nc1ccc(Cl)cn1,-9.06%,
COCCNC(=O)c1cn(CC2CCCNC2)nn1 (stereo unspecified),-4.648%,
COCCC(=O)N(C)C(C)Cc1ncccc1C (stereo unspecified),-3.603%,
O=C(Nc1cnccn1)c1ccc(F)cn1,3.391%,
Cc1ccc(CN(CCCn2ccnc2)Cc2c[nH]cn2)s1.O=C(O)CC(O)(CC(=O)O)C(=O)O,,27.23%
c1cnc(-c2nn3c(CN4CCOCC4)nnc3s2)cn1,,68.89%
Cc1c[nH]nc1C1CCN(C(=O)C2CCCC2)C1 (stereo unspecified),,6.331%
COc1ccc(C(CO)N(C)Cc2ccncc2)cc1 (stereo unspecified),7.987%,
CN1CCN(Cc2nccn2C)[C@H]2CS(=O)(=O)C[C@H]21,0.771%,
CCn1nc(C)c(C(C)NC(=O)c2cccc(NCC(=O)O)c2)c1C (stereo unspecified),,-6.268%
CC(CSc1n[nH]c(-c2ccccn2)n1)CS(C)(=O)=O (stereo unspecified),14.41%,
CCn1nc(C)c2nnn(CC(=O)Nc3ccc(C)cc3)c(=O)c21,,5.455%
Cc1[nH]/c(=N\C(=O)c2csc(NCC(C)C)n2)sc1C,,92.95%
CC(C)OCC(O)CN1CCN(C(C)C)CC1 (stereo unspecified),-5.583%,
CCCn1ccnc1CNC(=O)CCC(=O)N(C)C,-10.54%,
Cn1cnc2c1CCN(Cc1cccc(C(N)=O)c1)C2,,1.729%
CC(NS(=O)(=O)N(C)C)c1ccccc1 (stereo unspecified),-35.13%,
CCN1CC(C(=O)Nc2ccc(Br)cn2)CC1=O (stereo unspecified),-17.13%,
CCCC(=O)NCCCNC(=O)c1ccc(C)nc1,-3.506%,
Cc1cs/c(=N/C(=O)c2csc(NCC(C)C)n2)[nH]1,,19.16%
CCc1ccc(CN(CCO)Cc2nccn2C)nc1,67.1%,
CCO[C@H]1CN(C)C[C@@H]1NC(=O)c1cnc(CC)nc1,7.652%,
CN1CC(NC(=O)CCC(=O)c2cccs2)CCC1=O (stereo unspecified),-1.402%,

Structure (SMILES),Percent Effect (50 µM),Percent Effect (10 µM)
Cc1nn(C)c2c(=O)n(Cc3ccc(Cl)cc3)nnc12,,71.45%
O=C([C@@H]1CCO[C@@H]2CCN(CC3CC3)C[C@H]21)N1CCCCO1,,96.45%
NC(=O)C[C@@H](N)c1ccc(Cl)cc1,0.4297%,
Nc1nc(N)nc(CN2CCCC2c2cccs2)n1 (stereo unspecified),61.8%,
CCn1nc(C)c2nc(C(C)C)nc(NC)c21,,39.93%
Fc1ccc(NCC2CCC3(CC2)OCCO3)nc1,8.487%,
Cc1nc(C2(O)CCCNCC2)sc1CCOc1ccc(Cl)cc1.Cl (stereo unspecified),,66.18%
COc1ccc(F)cc1C(=O)N1CCC(CN)CC1,-0.7009%,
c1cc(SCCOCC2CCCO2)ccn1 (stereo unspecified),73.14%,
COc1ccc(CN(C)C(=O)CCNC(C)=O)cc1F,-5.409%,
COc1ccc(CN(C)C(=O)C2CC2)cc1F,5.333%,
CNCCCOC(C)C,-2.494%,
CC(=O)N(C)C1CCNCC1,-2.944%,
CCc1nc(NCCCOC)c2c(n1)c(C)nn2C,,6.336%
CC(C)[C@@H]1CN(C(=O)c2ccc(O)cn2)C[C@H]1N(C)C,-13.98%,
CC(C)N1CCCN(c2nc(-c3cccnc3)nc3c2cnn3C)CC1,,55.95%
NCCS(=O)(=O)NCc1ccccc1,-6.39%,
Cc1cccc(OCCc2noc(C3CNC3)n2)c1,82.99%,
CC(C)(C)OC(=O)NCCC(=O)NCC(O)c1cccc(F)c1 (stereo unspecified),,-9.599%
O=C(N[C@@H]1CNC[C@H]1CO)C1CCC1,-0.2309%,
Cc1cc(C(=O)N(C)Cc2ccncc2C)[nH]n1,-2.921%,
